Most compounds without a hit are left out; they make up all but 0.95% or so of the library.
A488 fluor = A488 region autofluorescence. compound autofluorescence, A488 spectral region, dye equivalency; Compound Type: qHTS ECL - MLSMR. max dye equivalency, M. 59,000 compounds, 0.1% hits. AID 591
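Spectroscopic profiling in the A488 region: compounds in pH 8.0 Tris (100 mM), 15 min RT, CCD imaging with 480 nm excitation and 540 nm emission; responses normalized against A488 dye standards.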
Rhodamine autofl = compound autofluorescence in rhodamine spectral region | Rhodamine-region fluorescence, 547/598 nm, Tris buffer; stronger effect = higher value | max dye-equivalent concentration, M | 59,000 compounds, 0.05% hits; in the data active = max dye-equivalent concentration above about 11 nM; inconclusive = between about 1.1 nM and that limit
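Intrinsic compound fluorescence, ex 547 / em 598 nm, CCD imager. Tris 100 mM pH 8.0; 15 min RT. Output = rhodamine dye-equivalent concentration at each compound concentration.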
Resorufin autofl = compounds fluorescent in resorufin spectral region; Compound fluorescence, resorufin region 547/598 nm, buffer; stronger effect = higher value; max dye-equivalent concentration, M; 59,000 compounds, 0.04% hits; AID 588
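Compounds in 100 mM Tris buffer, pH 8.0, incubated 15 min at room temperature, then read with 547 nm excitation and 598 nm emission filters. Fluorescence was converted to dye-equivalent concentration using an on-plate six-point resorufin standard curve.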
Fluorescein autfl = compound autofluorescence in fluorescein spectral region; Compound autofluorescence, 480/540 nm, fluorescein-equivalent; stronger effect = higher value; max fluorescein-equivalent concentration, M; 59,000 compounds, 0.91% hits; in the data active = max fluorescein-equivalent concentration above about 10 nM; inconclusive = between about 1.1 nM and that limit
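Fluorescein stocks ranging 3 mM down to 300 nM, plus DMSO blanks, were pinned alongside compounds to build a per-plate standard curve. Buffer: 100 mM Tris, pH 8.0. Incubation 15 min, room temperature; filters 480/540 nm.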
A647 autofl = compound autofluorescence in A647 spectral region; 59,000 tested, under 10 active; Compound fluorescence, A647 channel (570/671 nm), Tris buffer; AID 592; max dye-equivalent concentration, M;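 also: values scaled relative to a standard on each plate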
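Tris 100 mM pH 8.0; cpd + A647 stds pin-transferred; 15 min RT; CCD imager, ex 570/em 671. Output = A647-equivalent conc. per cpd conc.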
TexasRed autofl = compounds fluorescent in Texas Red spectral region | Compound fluorescence, Texas Red channel, 547/618 nm; stronger effect = higher value | max dye-equivalent concentration, M | 59,000 compounds, 0.06% hits | AID 587; in the data active = max dye-equivalent concentration above about 10 nM; inconclusive = between about 1.1 nM and that limit
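qHTS profiling of intrinsic compound fluorescence; 100 mM Tris pH 8.0; 15 min RT; ex 547 / em 618 nm; response expressed as Texas Red dye-equivalent concentration from six-point plate standard.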
An asterisk follows results filed as active; i = inactive; ? = inconclusive; ! = not confirmed by another sample. Unless noted, no rule for the calls is given here.

SMILES | A488 fluor | Rhodamine autofl | Resorufin autofl | Fluorescein autfl | A647 autofl | TexasRed autofl
CCOc1ccc(C2C=C(c3ccc(C)cc3)Nc3ncnn32)cc1 (configuration not stated) | i | i | i | 1.49e-08M* | 5.4e-09 | ?
CCN(CC)c1ccc2c(c1)oc(=O)c1c(Cl)cc(=O)oc12 | 2.5e-08M* | i | i | 4.78e-07M* | 3.78e-08 | i
COc1cccc(Cn2c(N)c(C#N)c3nc4ccccc4nc32)c1OC | i | i | i | 1.26e-08M* | 3.21e-08 | i
O=C1c2ccccc2C(=O)c2c(NC3CCCCC3)ccc(Nc3ccc(S(=O)(=O)O)cc3)c21 | i | 1.2e-08M* | ? | ? | 3.33e-08 | 6.07e-08M*
CCn1nc(C)c(/C=C2\CCCC3=C2OC(N)=C(C#N)C3c2c(C)nn(CC)c2C)c1C (configuration not stated) | i | i | i | 2.42e-08M* | 1e-09 | i
O=[n+]1c2c(n([O-])c3cc(F)ccc31)CCCC2 | i | i | i | i | 1.04e-08 | i
N#Cc1c(N2CCCCC2)nc(N2CCCCC2)c2c1CCN(Cc1ccccc1)C2 | ? | i | i | 4.8e-08M* | 1.3e-09 | i
Cc1ccc([C@@H]2C3COCC=C3C(C#N)=C(N)C2(C#N)C#N)o1 (some centres not stated) | i | i | i | 1.16e-08M* | 1.94e-08 | i
N#CC(C(=O)NCCc1ccccc1)c1nc2ccccc2nc1N1CCOCC1 (configuration not stated) | i | i | i | ? | 4.58e-08 | i
N#Cc1cccc(-c2nc3cnc(Nc4ccccc4)nc3n(C[C@H]3CCCO3)c2=O)c1 | i | i | i | 1.28e-08M* | 1.8e-09 | i
Cc1nn(-c2ccccc2)c(Cl)c1C1C(C#N)=C(N)OC2=C1C(=O)CCC2 (configuration not stated) | i | i | i | ? | 1e-09 | i
O=C(Cn1ccccc1=O)c1cccs1 | i | i | i | i | 1e-09 | i
COc1ccc(-c2nc3cnc(N4CCOCC4)nc3n(CCC#N)c2=O)cc1 | i | i | i | i | 3.9e-09 | ?
C[C@@H]1CCN=C(N)S1 | i | i | i | ? | 1e-09 | i
CN(C)C(=O)c1ccc(-c2ccc3ncnc(N(C)C)c3c2)cc1 | i | i | i | i | 1e-09 | i
C[C@H]1CS(=O)(=O)CCN1/N=C\c1ccc([N+](=O)[O-])o1 | i | i | i | i | 2.4e-09 | i
CC(=O)c1sc2nc(-c3cccs3)cc(C(F)(F)F)c2c1N | ? | i | i | 7.16e-08M* | 1e-09 | i
Cc1cccc(N=c2oc3cc(O)ccc3cc2C(N)=O)c1 | i | i | i | 1.21e-08M* | 1.87e-08 | i
CCN1C(=O)c2cccc3cccc1c23 | i | i | i | i | 7.7e-09 | ?
COc1ncc2nc(-c3cccs3)c(=O)n(CCC#N)c2n1 | i | i | i | ? | 1.36e-08 | i
CN1C(C(=O)Nc2ccccn2)=C(O)c2ccccc2S1(=O)=O | i | i | i | 1.22e-08M*! | 4.2e-08 | i
COc1ccc(-n2c(=O)c(-c3cc(F)cc(F)c3)nc3cnc(N(C)C)nc32)cc1 | i | i | i | i | 2.7e-09 | i
N#CC(C(=O)NCCc1ccccc1)c1nc2ccccc2nc1N1CCCCC1 (configuration not stated) | ? | i | i | 1.25e-07M* | 3.9e-09 | i
CN(C)c1ncc2nc(-c3cccs3)c(=O)n(C)c2n1 | i | i | i | 1.46e-08M* | 1.51e-08 | i
CCN(CC)CCCn1c(=S)[nH]c2ccccc2c1=O | i | i | i | i | 1.5e-09 | i
SMILES | A488 fluor | Rhodamine autofl | Resorufin autofl | Fluorescein autfl | A647 autofl | TexasRed autofl
CCN(CC)CC[n+]1ccc2c(C)c3[nH]c4ccccc4c3c(C)c2c1 | i | i | i | 1.7e-08M* | 4.04e-08 | i
COc1ccccc1NC(=O)c1cc2ccc(O)cc2o/c1=N\O | i | i | i | 1.45e-08M* | 3.38e-08 | i
CCOc1cccc2cc(C(=O)N3CCc4ccccc43)c(=O)oc12 | i | 1.13e-08M* | ? | ? | 1e-09 | 2.29e-08M*
Cc1cccc(-c2c3c(=O)n(C)c(=O)n(C)c3c3c(C)cc(C)nn23)c1 | i | i | i | ? | 3.24e-08 | i
Cc1ccc(C2c3sc(=O)[nH]c3SC3C(=O)NC(=O)C32)cc1 (configuration not stated) | i | i | i | 1.21e-08M* | 1e-09 | i
CC(=O)N1CCN(C2=Nc3cccc4cccc2c34)CC1 | i | i | i | 2.71e-08M* | 3.58e-08 | i
COc1ccccc1NC(=O)c1cc2ccccc2o/c1=N\O | i | i | i | ? | 4.41e-08 | i
O=C(NC1=NCCS1)C1Cc2ccccc2CN1C(=O)c1ccccc1 (configuration not stated) | i | i | i | i | 7e-09 | ?
CC[C@@H]1[C@H]2CCCCN3[C@@H]2[C@@H](C[C@H]3[C@@H]2C[C@H](C)C(=O)O2)[C@@H]2[C@H]1OC(=O)[C@H]2C | i | i | i | i | 3.1e-09 | i
O=c1oc2c(CN3CCOCC3)c(O)ccc2c2c1CCC2 | i | i | i | i | 6.5e-09 | i
CCN(CC)c1ccc2cc(C(=O)Nc3ccc(-n4cnnn4)c(OC)c3)c(=O)oc2c1 | 3.42e-08M* | i | i | 6.71e-07M* | 2.47e-08 | i
COc1[nH]c(/N=C/c2ccccc2)c(C#N)c1C#N | ? | ? | ? | 3.58e-08M* | 8e-09 | ?
O=C(Nc1ccccc1)N1CC[C@@]2(CCCN(C(=O)c3cnccn3)C2)C1 | i | i | i | ? | 1.35e-08 | i
CCCCn1c(CN2CCN(C)CC2)nc2ccccc21 | i | i | i | i | 1e-09 | i
